Screening data as filed in PubChem.
Shown are actives, neighbours in structure and some others; about 1.1% of the full set was active somewhere.
GalR3 antagonist = GalR3 antagonists in HEK293 cells, primary screen, cell-based, fluorescence readout | inhibition, % at 3 µM | HEK293 GalR3-CNG cAMP membrane potential fluorescence; galR3 body fused to GalR1 C-terminus | 360,000 tested, 0.44% active | AID 651719, 2012;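 active = inhibition above the screen-wide average plus 3 SD, cut at about 13% in these data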;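 also: forskolin and galanin both at EC90 stimulate the cells; cAMP rise reported by CNG channel membrane potential dye signal; 0% = forskolin plus galanin with DMSO and 100% = forskolin alone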
NCOA2 inhibitor = inhibition of GAL4-SRC2 driven luciferase reporter, primary screen, SRC2 inhibitor project, cell-based, luminescence | Nuclear receptor coactivator 2 (Homo sapiens), Q15596 | HEK293 GAL4-SRC2 luciferase reporter | inhibition, % at 9 µM | 370,000 tested, 0.17% active | AID 651957, 2012;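 active = inhibition above the mean inhibition of all tested compounds plus 3 SD, set per campaign, cut at about 52% in these data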;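 also: 0% = DMSO treated cells and 100% = cells given Gossypol at 36 µM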
NR5A2 inv ag = LRH-1 (NR5A2) inverse agonists, primary screen, cell-based, luminescence, HEK293T, StAR-luciferase reporter. 360,000 tested, 0.13% active. LRH-1 transfected, 24 h. Nuclear receptor subfamily 5 group A member 2 (Homo sapiens), O00482. inhibition, % at 3.6 µM;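 active = inhibition above the mean inhibition of all tested compounds plus 3 SD, cut at about 73% in these data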;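 also: 0% = DMSO wells and 100% = reporter-only cells lacking LRH-1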
NCOA1 inh = SRC1 coactivator transcriptional activity inhibitors, primary screen, cell-based, luminescence; HEK293 GAL4-SRC1 luciferase reporter; 360,000 tested, 0.12% active; inhibition, % at 3.6 µM; Nuclear receptor coactivator 1 (Homo sapiens), Q15788;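 active = inhibition above the campaign mean plus 3 SD, with each screening campaign given its own cutoff, cut at about 60% in these data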;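 also: 0% = DMSO treated cells and 100% = gossypol at 36 µM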
NR2F2 inh = NR2F2 transcriptional activity inhibitors, primary screen, cell-based, luciferase reporter, HEK293T, luminescence; COUP transcription factor 2 (Homo sapiens), P24468; HEK293T NGFI-A luciferase reporter; inhibition, % at 8.6 µM; 370,000 tested, 0.7% active; AID 686940, 2013;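 active = inhibition above a per-plate cutoff, mean inhibition of test wells between control levels plus 3 SD, cut at about 38% in these data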;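 also: cells cotransfected with COUP-TFII expression vector driving the NGFI-A reporter; 0% = median of COUP-TF2 test wells and 100% = reporter-only cells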
SRC3 inh = SRC3 coactivator transcriptional activity inhibitors, primary screen, cell-based, luminescence | inhibition, % at 3.6 µM | 360,000 tested, 0.17% active | AID 588352, 2011 | HEK293 GAL4-SRC3 luciferase reporter | Nuclear receptor coactivator 3 (Homo sapiens), Q9Y6Q9;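 active = inhibition above a per-campaign cutoff, the mean of all compounds plus 3 SD, cut at about 60% in these data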;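 also: 0% = DMSO-treated cells and 100% = gossypol-treated cells at 36 µM; higher means less SRC3-driven luciferase light from the GAL4 reporter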
Target sequence (Q9Y6Q9 whole entry, looked up, the tested form may be a part): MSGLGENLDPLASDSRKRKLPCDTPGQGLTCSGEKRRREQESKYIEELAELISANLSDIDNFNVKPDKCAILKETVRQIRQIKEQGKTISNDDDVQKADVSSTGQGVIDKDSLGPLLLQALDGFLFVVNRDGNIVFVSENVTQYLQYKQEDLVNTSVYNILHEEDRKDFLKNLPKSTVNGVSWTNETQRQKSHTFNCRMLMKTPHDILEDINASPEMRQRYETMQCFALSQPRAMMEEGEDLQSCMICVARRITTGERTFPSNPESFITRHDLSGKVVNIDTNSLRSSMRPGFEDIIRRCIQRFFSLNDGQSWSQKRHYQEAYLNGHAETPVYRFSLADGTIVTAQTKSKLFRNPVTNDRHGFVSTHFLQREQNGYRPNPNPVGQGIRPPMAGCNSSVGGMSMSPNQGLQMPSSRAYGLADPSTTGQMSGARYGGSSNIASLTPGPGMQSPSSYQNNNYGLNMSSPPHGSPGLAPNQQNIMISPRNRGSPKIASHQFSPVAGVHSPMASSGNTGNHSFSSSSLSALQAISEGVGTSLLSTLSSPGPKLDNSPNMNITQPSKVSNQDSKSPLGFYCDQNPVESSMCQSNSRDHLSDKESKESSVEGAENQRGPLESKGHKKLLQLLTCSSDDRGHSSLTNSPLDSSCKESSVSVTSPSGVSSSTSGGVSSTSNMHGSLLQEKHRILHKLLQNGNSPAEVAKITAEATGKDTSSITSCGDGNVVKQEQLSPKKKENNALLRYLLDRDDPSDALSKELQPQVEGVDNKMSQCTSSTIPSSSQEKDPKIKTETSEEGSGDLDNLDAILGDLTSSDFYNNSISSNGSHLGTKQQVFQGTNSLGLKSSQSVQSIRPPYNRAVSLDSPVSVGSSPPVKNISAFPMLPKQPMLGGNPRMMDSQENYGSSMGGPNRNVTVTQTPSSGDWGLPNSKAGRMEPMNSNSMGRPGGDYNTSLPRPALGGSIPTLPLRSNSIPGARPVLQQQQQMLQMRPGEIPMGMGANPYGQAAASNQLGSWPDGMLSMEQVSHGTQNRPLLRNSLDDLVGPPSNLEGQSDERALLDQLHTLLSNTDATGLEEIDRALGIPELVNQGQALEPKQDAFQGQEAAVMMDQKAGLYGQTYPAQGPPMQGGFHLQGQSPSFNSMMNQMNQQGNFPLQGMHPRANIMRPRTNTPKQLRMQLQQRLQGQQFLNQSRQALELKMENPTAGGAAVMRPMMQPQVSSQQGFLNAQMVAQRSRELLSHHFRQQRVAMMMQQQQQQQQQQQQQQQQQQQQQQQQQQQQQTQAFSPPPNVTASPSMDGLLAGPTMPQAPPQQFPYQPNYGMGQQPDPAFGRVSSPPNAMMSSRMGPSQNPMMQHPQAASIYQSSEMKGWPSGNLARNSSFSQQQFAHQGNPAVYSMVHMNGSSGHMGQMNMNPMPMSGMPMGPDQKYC
GalR3 conf = GalR3 antagonist hit confirmation, cell-based, fluorescence, triplicate; shares compounds with GalR3 antagonist; HEK293 GalR3 CNG cAMP biosensor, membrane potential fluorescence; galR3 fused to GalR1 carboxy tail; challenged with forskolin and galanin at EC90; inhibition, % at 3 µM; 1,600 tested, 59% active;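 active = inhibition above the primary screen's cutoff, the mean inhibition of all screened compounds plus 3 SD, cut at about 13% in these data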;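 also: 0% = forskolin plus galanin and 100% = forskolin alone with DMSO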
HEK-CNG parental = nonspecific cAMP agonists in parental HEK-CNG cells, counter-screen for GalR3 antagonist project, cell-based, fluorescence, high throughput; shares compounds with GalR3 antagonist; HEK293-CNG parental cells, cAMP membrane potential fluorescence; normalised: DMSO wells 0%, forskolin wells 100%; activation, % at 3 µM; 1,600 tested, 10% active; AID 652268, 2013; in the data active = activation above about 1.3%
Active calls of the source: *; · = no result given.

SMILES | GalR3 antagonist | NCOA2 inhibitor | NR5A2 inv ag | NCOA1 inh | NR2F2 inh | SRC3 inh | GalR3 conf | HEK-CNG parental
C[C@@H]1CN([C@@H](C)CO)C(=O)CCCn2nncc2CO[C@H]1CN(C)S(=O)(=O)c1ccc(-c2ccccc2)cc1 | 13* | 7 | -9 | 11 | -12 | -3 | 45* | 0
COc1cc(/C=N/S(=O)(=O)c2ccccc2)cc(OC)c1O | 15* | -11 | 0 | -5 | 15 | -18 | -1 | 0
CC(C)N1Cc2nnn(Cc3ccc(F)cc3)c2-c2cc(F)ccc2S1(=O)=O | · | 1 | · | · | 1 | · | · | ·
c1ccc2c(c1)nc(NCCN1CCOCC1)c1nncn12 | · | -33 | -8 | -3 | -65 | 4 | 8 | 0
COc1cc(Cn2c(-c3ccc(O)c(OC)c3)nc3ccccc32)ccc1O | 23* | -3 | -8 | 1 | -5 | 7 | 17* | 0
C#CCNC(=O)C[C@H]1C[C@@]2(C(=O)OC)C(=C[C@H](C(C)C)O[C@@H]2C2CC2)N(CCCCCCCC)C1=O | · | -4 | · | · | 19 | · | · | ·
CN(c1ncnc(N)c1[N+](=O)[O-])C1CCS(=O)(=O)C1 (stereo unspecified) | 3 | 30 | 23 | 58 | 31 | 55 | · | ·
CCc1c(-c2ccccc2)ncn1Cc1cccc(-c2ccccc2)c1 | 1 | 20 | 28 | · | 29 | · | · | ·
O=C(Nc1ccc(NC(=O)c2ccco2)nc1)c1ccco1 | -3 | -4 | -104 | -75 | -45 | -45 | · | ·
COc1ccccc1-c1cc(C(F)(F)F)nc(S(=O)(=O)CCCC(=O)Nc2cccnc2Cl)n1 | 22* | 2 | -7 | -14 | 10 | 4 | 22* | 0
Cc1nc(C)n(CC(=O)N2CCCC(C(=O)c3cccc4ccccc34)C2)n1 (stereo unspecified) | 13* | -69 | -33 | -7 | -46 | -4 | -1 | 0
O=C(CSc1nnc(-c2n[nH]c3ccccc23)n1-c1ccccc1)Nc1cccc(Cl)c1 | 21* | -4 | 10 | 4 | 18 | 8 | 14* | -1
COc1ccc(OC)c2sc(N3CCN(c4ccccc4)CC3)nc12 | 15* | 1 | 4 | -15 | -17 | -12 | 11 | -1
COc1ccc2oc(C)c(C(=O)Cn3ccnc3)c2c1 | 15* | 0 | -30 | -5 | -9 | 3 | 1 | 0
O=C(Cn1nc(-c2ccccc2)c2ccccc2c1=O)Nc1ccc(O)cc1 | 14* | 4 | 7 | -44 | -12 | 6 | 1 | -1
COc1cccc(-c2csc(N3CCN(C(=O)Nc4ccc(Cl)cc4)CC3)n2)c1 | -7 | 2 | -32 | -4 | 1 | -34 | · | ·
COCCCn1c(=O)c2sccc2n2c(CCCC(=O)NCC3CCCO3)nnc12 (stereo unspecified) | 14* | -12 | -7 | -1 | 8 | -2 | 9 | 0
COC(=O)[C@]12C[C@H](CC(=O)NCC3CCCCC3)C(=O)N(Cc3ccc(Cl)cc3Cl)C1=C[C@H](C(C)C)O[C@@H]2C1CC1 | · | 10 | · | · | 9 | · | · | ·
CCn1c2ccccc2c2cc(NC(=O)COC(=O)c3cccc(F)c3)ccc21 | · | -5 | · | · | -13 | · | · | ·
CC(=O)Nc1cc(NC(C)=O)cc(C(=O)OCC(=O)c2ccc3c(c2)NC(=O)CO3)c1 | -6 | -18 | -2 | -3 | 1 | -2 | · | ·
Nc1nc(N)nc(-c2cc([N+](=O)[O-])ccc2O)n1 | -1 | -16 | 5 | 12 | 12 | -3 | · | ·
CCc1c(C(=O)Nc2ccc(OC)c(Cl)c2)[nH]c(C)c1C(C)=O | 28* | -22 | 8 | 5 | -13 | 2 | 13* | 0
COC(=O)C1CN(Cc2cn(CCC3OCCO3)nn2)CCS(=O)(=O)N1Cc1ccc(OC)cc1 (stereo unspecified) | · | 4 | · | · | -7 | · | · | ·
O=C(C1CCN(c2cncnc2)CC1)N1CCCC1 | · | -32 | · | · | 2 | · | · | ·
COc1ccc(C2c3cc(OC)c(OC)cc3CC3C(=O)OCC32)cc1OC (stereo unspecified) | 62* | -3 | -5 | -19 | -5 | 19 | 65* | 0
SMILES | GalR3 antagonist | NCOA2 inhibitor | NR5A2 inv ag | NCOA1 inh | NR2F2 inh | SRC3 inh | GalR3 conf | HEK-CNG parental
COc1ccc(-n2ncc3c(N4CCC(C)CC4)ncnc32)cc1 | 5 | -27 | -64 | -71 | -16 | -86 | · | ·
CCN1CC(=O)Nc2cc(S(=O)(=O)N3CCOCC3)ccc21 | 16* | 13 | -4 | 1 | 6 | 11 | -2 | 0
CN1CCCN(C(=O)C2CCCN(C(=O)c3ccc4c(c3)NC(=O)CS4)C2)CC1 (stereo unspecified) | · | -28 | · | · | -11 | · | · | ·
CCC(C)[C@H](NS(=O)(=O)c1ccc(C)cc1)C(=O)N1CCC(C(=O)N[C@H](C(=O)O)c2ccccc2)CC1 (stereo partly specified) | 30* | 2 | 8 | 3 | -49 | 5 | 12 | 0
COc1ccc(/C=N/NC(=O)CN(CCc2ccccc2)S(=O)(=O)c2ccc(NC(C)=O)cc2)cc1OC | 17* | -38 | 0 | -2 | -11 | -8 | 29* | 0
Cc1cc(Br)c(OCc2ccc(C(=O)N/N=C3\CC4CC=CC34)cc2)c(Br)c1 (stereo unspecified) | 27* | 14 | -13 | -6 | -16 | 14 | 46* | 0
CN(CCO)c1cccc2c1S(=O)(=O)N(Cc1cn(Cc3cccc(F)c3)nn1)Cc1ccccc1O2 | · | 21 | · | · | -7 | · | · | ·
COc1cccc(-c2ccc(-c3noc(-c4cccs4)n3)c(OC)n2)c1 | 15* | -9 | 16 | -5 | -4 | -4 | 13* | 1
C=CCN=C1NC(CCc2ccccc2)C(C(=O)OC)=C(C)N1C (stereo unspecified) | -8 | -30 | · | · | -11 | · | · | ·
